Measured values as given in PubChem BioAssay.
Values without a mark were called inactive. No rule for the calls is given here.

Target: Pantothenate synthetase (Mycobacterium tuberculosis (strain ATCC 25618 / H37Rv)) (UniProt P9WIL5)
Assay: Recombinant Mtb pantothenate synthetase (PanC) inhibitors, coupled enzyme, confirmatory (AID 375);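 also: 0% = full reaction with vehicle and 100% = no enzyme background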
Settings: coupled enzyme assay; at 10 µM, stronger effect = higher value

Chain of Pantothenate synthetase (Mycobacterium tuberculosis (strain ATCC 25618 / H37Rv)) (P9WIL5 whole entry, looked up): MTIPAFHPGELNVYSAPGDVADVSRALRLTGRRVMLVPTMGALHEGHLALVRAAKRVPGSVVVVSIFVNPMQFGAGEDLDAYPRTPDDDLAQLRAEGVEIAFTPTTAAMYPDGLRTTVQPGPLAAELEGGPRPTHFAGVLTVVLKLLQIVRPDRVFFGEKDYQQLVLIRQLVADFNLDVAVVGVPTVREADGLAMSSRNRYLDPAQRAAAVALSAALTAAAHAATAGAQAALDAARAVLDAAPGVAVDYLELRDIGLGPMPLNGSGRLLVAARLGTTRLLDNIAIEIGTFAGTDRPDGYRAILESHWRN

SMILES	inhibition
CCOC(=O)CCC(=O)O[C@H]1[C@H](O[C@@H]2[C@@H](C)[C@H](O[C@H]3C[C@@](C)(OC)[C@@H](O)[C@H](C)O3)[C@@H](C)C(=O)O[C@H](CC)[C@@](C)(O)[C@H](O)[C@@H](C)C(=O)[C@H](C)C[C@@]2(C)O)O[C@H](C)C[C@@H]1N(C)C	0%
COC(=O)c1cc(Br)c(=O)n(Cc2cccnc2)c1	9%
Cc1cc2n(n1)C(c1ccccc1)Nc1ccccc1-2 (stereo unspecified)	7%
O=C1CCCc2c1nn(-c1ccccc1)[n+]2[O-]	0%
Cc1ccc(Cn2c(SCCN3CCCCC3)nc3c2c(=O)[nH]c(=O)n3C)cc1	2%
O=C(CSc1nc2ccccc2nc1SCC(=O)N1CCOCC1)N1CCOCC1	0%
COc1ccccc1-n1c(=O)[nH]c2c(C(N)=O)nc(-c3cccnc3)nc21	0%
COc1cc(NC(=O)Cc2ccccc2OC)cc(OC)c1	0%
COc1cc(C(=O)Nc2cc(C)ccn2)cc(OC)c1OC	0%
O=C(NC1CCCC1)c1cc(-c2cccs2)on1	6%
CN(C)CCOC(C)(c1ccccc1)c1ccccn1 (stereo unspecified)	0%
CC(=O)Nc1ccc(S(=O)(=O)CCC#N)cc1	5%
CCN(CC)c1ccc2c(c1)CCCN2	3%
Nc1nnc(SCc2cc3c(cc2Cl)OCO3)s1	7%
c1ccc2[nH]c(CSc3nnc(-c4ccncc4)o3)nc2c1	4%
C/C(=C\c1ccco1)C1C(C#N)=C(N)OC2=C1C(=O)CC(C)(C)C2 (stereo unspecified)	12%
Cc1cc(C(=O)NCCCN2CCN(C3CCCCC3)CC2)n(-c2ccccc2)n1	4%
Cc1ccc2nc(NC(=O)C3CCCN(S(=O)(=O)c4cccc5nonc45)C3)sc2c1 (stereo unspecified)	1%
COc1ccc2cc(C#N)c(N3CCN(Cc4nnnn4CCC(C)C)CC3)nc2c1	8%
O=c1/c(=C/c2ccco2)sc2nc(-c3ccccc3Br)nn12	0%
COc1ccccc1-c1nc(C(F)(F)F)c(OC)o1	0%
Cc1ccc2c(c1)c1c3n2CC(=C2C(=O)OC(C)(C)OC2=O)NC3CCC1 (stereo unspecified)	6%
CCOc1ccc2[nH]c(=O)c(C(c3nnnn3Cc3ccco3)N3CCC(C)CC3)cc2c1 (stereo unspecified)	0%

SMILES	inhibition
Cc1nc2c(=O)oc3ccccc3c2n1-c1ccccc1	0%
O=C(Nc1ccccc1C(=O)NCCCn1ccnc1)c1ccccc1	3%
COc1ccc(CCNC(=O)C2=COCCO2)cc1	0%
Cc1noc(/C=C/N(C)C)c1S(=O)(=O)N1CCc2ccccc21	0%
O=C(O)CC1CCCC(c2ccccc2)C1=O (stereo unspecified)	5%
O=C1Nc2ccccc2OC1CC(=O)N1CCCC1 (stereo unspecified)	0%
Cc1ccccc1NC(=O)c1c(F)c(F)c(F)c(F)c1F	0%
O=C1C(Cl)=C(N2CCOCC2)C(=O)N1CCc1ccccc1	4%
S=C(NCC1CCCO1)n1nnc2ccccc21 (stereo unspecified)	6%
CCCCC[C@H](O)/C=C/C1=C(CCCCCCC(=O)O)C(=O)CC1	0%
O=C(CS(=O)(=O)Cc1ccccc1)N1CCc2ccccc2C1	1%
COc1ccc2nc(SCC(=O)NC(C)C)[nH]c2c1	0%
CCOC(=O)N1CCC(n2c(SCC(=O)NCc3ccco3)nc3ccsc3c2=O)CC1	0%
C=C(c1ccc(O)cc1)c1ccc(O)cc1	0%
C[C@@H]1CCC[C@H](C)N1NC(=O)c1ccc(Cl)c(S(N)(=O)=O)c1	0%
Cn1c(=O)c2c(-c3ccncc3)c3c(nc2n(C)c1=O)-c1ccccc1C3=O	0%
CCOC(=O)CSC1=C(C#N)C(=O)NC2(CCCCC2)S1	3%
Nc1c(C(=O)NCCN2CCOCC2)c2nc3ccccc3nc2n1-c1ccc2c(c1)OCO2	1%
CCCCNC(=O)Cn1c(=O)n(C)c2ccccc21	0%
COc1ccccc1C(=O)N1CCN(C(=O)COc2cccc(C)c2)CC1	3%
Cc1ccc(S(=O)(=O)NC(C)C(=O)Nc2ccc(C(N)=O)cc2)cc1 (stereo unspecified)	0%
CCOC(=O)c1c(-c2ccc(C)o2)csc1NC(=O)COC(=O)c1cccs1	5%
CN1CCN(C(=O)CCC(=O)c2ccc(F)cc2)CC1	9%
